Shown is part of a subset that was picked to be rich in hits.
VCAM1 pot: potentiators of TNFa-induced VCAM1 expression, primary screen, imaging, HUVEC, TNFa stimulus, immunofluorescence | HUVEC TNFa-stimulated VCAM-1 immunofluorescence, high-content imaging; scaled per plate to unstimulated/TNFa-only wells | activation, % at 2 µM | 93,000 compounds, 0.19% hits;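 active = activation above the screen mean plus 3 SD, with well images confirming the hit on visual review, cut at about 28% in these data, passing the limit was not always enough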;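 note: signal is the number of cytoplasmic VCAM-1 stained grains per positive cell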
VCAM1 pot conf: potentiators of TNFa-induced VCAM1 expression, confirmation, imaging, HUVEC, triplicate retest | activation, % at 2 µM | AID 1034, 2008 | 230 tested, under 10 active | HUVEC TNFa-stimulated VCAM-1 immunofluorescence imaging | shares compounds with VCAM1 pot;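 active = activation above 30% in triplicate retests at 2 µM, then confirmed by visual review of the well images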;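 note: scaled per plate between unstimulated and TNFa-stimulated DMSO control wells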
* = called active by the depositor.

Screening CCCCNc1ccncc1S(=O)(=O)NC(=O)NC(C)C returned VCAM1 pot 6.
`O=C(Nc1ccccc1OC(=O)N1CCOCC1)N1CCOCC1` gave VCAM1 pot -37.
`CCCC12CN3CN(C1)CC(CCC)(C3)C2O` (stereo not given) gave VCAM1 pot 33* and VCAM1 pot conf -20.
`Cc1cc(C=O)c(C)n1CC1CCCO1` (stereo not given) gave VCAM1 pot 2.
For CC1CCC(NCC(O)c2ccccc2)CC1 (stereo not given) the results were VCAM1 pot 16.
For Cc1ccccc1-n1c(C)nc2sccc2c1=O the results were VCAM1 pot -8.
CCOP(=S)(OCC)c1ccc(N(C)C)cc1 was read as VCAM1 pot 10.
For CCC(=O)c1cc(F)c(N2CCN(CC)CC2)cc1C the results were VCAM1 pot -1.
CCOc1cccc(OCC)c2c(C)[n+](CC3CCCO3)c(C)c1-2 (stereo not given) was read as VCAM1 pot 32* and VCAM1 pot conf 4.
Screening CCCCc1ccc2[nH]cc(CCN)c2c1 returned VCAM1 pot -3.
